# In ChEMBL document CHEMBL1961873, “Compounds: GSK PKIS; Assays: Nanosyn kinase panel” (2012):
# Columns and labels:
# [1] = molecular target: T1, Inhibitor of nuclear factor kappa-B kinase subunit epsilon (Homo sapiens) (UniProt Q14164); settings: at 1 µM;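 also: reported values are averaged percent inhibition figures against human IKKε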
# T1 sequence (whole entry): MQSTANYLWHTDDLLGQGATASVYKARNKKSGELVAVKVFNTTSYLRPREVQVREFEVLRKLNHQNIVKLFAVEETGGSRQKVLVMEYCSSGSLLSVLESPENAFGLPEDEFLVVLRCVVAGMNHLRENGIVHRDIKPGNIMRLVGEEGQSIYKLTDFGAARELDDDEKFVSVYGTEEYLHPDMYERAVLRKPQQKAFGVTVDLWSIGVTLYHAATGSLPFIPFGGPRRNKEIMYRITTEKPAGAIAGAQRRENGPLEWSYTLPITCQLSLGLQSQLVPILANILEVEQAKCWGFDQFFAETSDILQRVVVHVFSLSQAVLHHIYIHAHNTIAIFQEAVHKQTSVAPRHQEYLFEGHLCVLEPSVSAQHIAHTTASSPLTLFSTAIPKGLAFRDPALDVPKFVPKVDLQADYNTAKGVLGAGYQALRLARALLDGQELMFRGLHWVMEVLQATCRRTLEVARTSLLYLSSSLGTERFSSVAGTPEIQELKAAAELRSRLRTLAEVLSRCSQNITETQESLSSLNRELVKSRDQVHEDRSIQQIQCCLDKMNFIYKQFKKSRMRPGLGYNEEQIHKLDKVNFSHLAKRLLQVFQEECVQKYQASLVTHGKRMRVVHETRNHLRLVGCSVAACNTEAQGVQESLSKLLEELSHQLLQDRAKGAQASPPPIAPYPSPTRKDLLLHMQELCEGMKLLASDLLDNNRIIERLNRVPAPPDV
# [2] = molecular target: T2, Serine/threonine-protein kinase Nek1 (Homo sapiens) (UniProt Q96PY6); settings: at 0.1 µM
# T2 sequence (whole entry): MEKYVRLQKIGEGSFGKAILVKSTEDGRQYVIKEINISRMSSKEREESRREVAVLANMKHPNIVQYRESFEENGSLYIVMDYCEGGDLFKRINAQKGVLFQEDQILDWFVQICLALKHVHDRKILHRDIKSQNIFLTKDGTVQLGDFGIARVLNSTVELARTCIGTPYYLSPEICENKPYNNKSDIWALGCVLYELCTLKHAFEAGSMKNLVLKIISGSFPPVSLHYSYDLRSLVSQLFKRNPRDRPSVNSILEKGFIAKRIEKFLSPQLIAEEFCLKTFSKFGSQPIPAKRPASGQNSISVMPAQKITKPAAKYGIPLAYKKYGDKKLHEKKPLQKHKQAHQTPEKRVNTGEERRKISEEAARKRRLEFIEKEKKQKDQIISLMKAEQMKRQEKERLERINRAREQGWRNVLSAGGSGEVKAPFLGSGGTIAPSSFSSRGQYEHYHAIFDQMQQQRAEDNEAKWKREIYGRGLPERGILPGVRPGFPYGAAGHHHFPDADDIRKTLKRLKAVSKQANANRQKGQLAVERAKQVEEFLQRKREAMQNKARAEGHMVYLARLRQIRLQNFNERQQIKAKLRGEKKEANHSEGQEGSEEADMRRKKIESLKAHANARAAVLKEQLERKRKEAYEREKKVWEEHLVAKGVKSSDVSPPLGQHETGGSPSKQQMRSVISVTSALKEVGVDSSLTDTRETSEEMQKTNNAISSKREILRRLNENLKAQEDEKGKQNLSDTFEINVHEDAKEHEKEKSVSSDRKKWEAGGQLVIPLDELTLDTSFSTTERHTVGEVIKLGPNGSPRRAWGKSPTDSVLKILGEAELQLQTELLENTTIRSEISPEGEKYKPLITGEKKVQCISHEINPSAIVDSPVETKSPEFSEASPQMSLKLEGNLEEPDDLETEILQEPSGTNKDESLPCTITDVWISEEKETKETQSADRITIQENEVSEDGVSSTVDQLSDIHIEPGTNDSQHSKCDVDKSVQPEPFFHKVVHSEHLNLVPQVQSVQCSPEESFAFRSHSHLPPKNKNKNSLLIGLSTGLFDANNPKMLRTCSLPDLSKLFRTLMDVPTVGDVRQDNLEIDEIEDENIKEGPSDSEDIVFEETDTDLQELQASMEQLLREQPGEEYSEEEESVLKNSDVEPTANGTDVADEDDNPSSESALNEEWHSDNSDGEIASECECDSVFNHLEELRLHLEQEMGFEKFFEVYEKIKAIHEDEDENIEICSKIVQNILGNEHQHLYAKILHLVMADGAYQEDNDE
# [3] = molecular target: T2, Serine/threonine-protein kinase Nek1 (Homo sapiens); settings: at 1 µM
# [4] = molecular target: T3, Serine/threonine-protein kinase Nek2 (Homo sapiens) (UniProt P51955); settings: at 0.1 µM
# T3 sequence (whole entry): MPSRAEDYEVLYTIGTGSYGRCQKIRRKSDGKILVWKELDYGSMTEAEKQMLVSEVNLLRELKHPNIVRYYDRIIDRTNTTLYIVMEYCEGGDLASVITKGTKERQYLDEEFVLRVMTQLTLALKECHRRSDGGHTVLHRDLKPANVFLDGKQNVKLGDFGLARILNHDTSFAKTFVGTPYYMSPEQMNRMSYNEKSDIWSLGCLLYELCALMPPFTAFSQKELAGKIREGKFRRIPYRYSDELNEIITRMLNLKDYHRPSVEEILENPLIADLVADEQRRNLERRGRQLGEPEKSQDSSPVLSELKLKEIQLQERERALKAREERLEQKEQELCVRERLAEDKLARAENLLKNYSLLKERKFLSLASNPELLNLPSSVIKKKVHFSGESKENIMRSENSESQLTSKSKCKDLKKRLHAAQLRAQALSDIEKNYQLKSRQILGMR
# [5] = molecular target: T3, Serine/threonine-protein kinase Nek2 (Homo sapiens); settings: at 1 µM
# [6] = molecular target: Serine/threonine-protein kinase Nek6 (Homo sapiens) (UniProt Q9HC98); settings: at 0.1 µM
# Chain of Serine/threonine-protein kinase Nek6 (Homo sapiens) (Q9HC98 whole entry): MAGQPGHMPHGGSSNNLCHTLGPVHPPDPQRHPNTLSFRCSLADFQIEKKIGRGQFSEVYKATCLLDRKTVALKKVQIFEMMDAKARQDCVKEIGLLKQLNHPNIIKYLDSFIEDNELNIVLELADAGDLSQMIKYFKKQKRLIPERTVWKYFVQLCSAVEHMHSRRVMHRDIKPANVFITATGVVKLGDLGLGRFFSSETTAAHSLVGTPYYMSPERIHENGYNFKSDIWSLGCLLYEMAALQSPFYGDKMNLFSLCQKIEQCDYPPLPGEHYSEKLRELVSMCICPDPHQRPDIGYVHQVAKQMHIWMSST
# [7] = molecular target: Serine/threonine-protein kinase Nek6 (Homo sapiens) (UniProt Q9HC98); settings: at 1 µM
# [8] = molecular target: Serine/threonine-protein kinase Nek7 (Homo sapiens) (UniProt Q8TDX7); settings: at 0.1 µM
# Chain of Serine/threonine-protein kinase Nek7 (Homo sapiens) (Q8TDX7 whole entry, looked up): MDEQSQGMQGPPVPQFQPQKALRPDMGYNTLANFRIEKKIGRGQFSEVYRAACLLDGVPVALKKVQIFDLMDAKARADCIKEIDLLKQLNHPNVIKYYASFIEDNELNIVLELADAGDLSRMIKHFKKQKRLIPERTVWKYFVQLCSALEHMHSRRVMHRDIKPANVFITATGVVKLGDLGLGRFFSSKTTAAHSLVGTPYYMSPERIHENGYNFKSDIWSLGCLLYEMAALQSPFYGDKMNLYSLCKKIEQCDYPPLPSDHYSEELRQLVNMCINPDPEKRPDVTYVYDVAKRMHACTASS
# [9] = molecular target: Serine/threonine-protein kinase Nek7 (Homo sapiens) (UniProt Q8TDX7); settings: at 1 µM
# [10] = molecular target: T4, Serine/threonine-protein kinase Nek9 (Homo sapiens) (UniProt Q8TD19); settings: at 0.1 µM
# T4 sequence (whole entry): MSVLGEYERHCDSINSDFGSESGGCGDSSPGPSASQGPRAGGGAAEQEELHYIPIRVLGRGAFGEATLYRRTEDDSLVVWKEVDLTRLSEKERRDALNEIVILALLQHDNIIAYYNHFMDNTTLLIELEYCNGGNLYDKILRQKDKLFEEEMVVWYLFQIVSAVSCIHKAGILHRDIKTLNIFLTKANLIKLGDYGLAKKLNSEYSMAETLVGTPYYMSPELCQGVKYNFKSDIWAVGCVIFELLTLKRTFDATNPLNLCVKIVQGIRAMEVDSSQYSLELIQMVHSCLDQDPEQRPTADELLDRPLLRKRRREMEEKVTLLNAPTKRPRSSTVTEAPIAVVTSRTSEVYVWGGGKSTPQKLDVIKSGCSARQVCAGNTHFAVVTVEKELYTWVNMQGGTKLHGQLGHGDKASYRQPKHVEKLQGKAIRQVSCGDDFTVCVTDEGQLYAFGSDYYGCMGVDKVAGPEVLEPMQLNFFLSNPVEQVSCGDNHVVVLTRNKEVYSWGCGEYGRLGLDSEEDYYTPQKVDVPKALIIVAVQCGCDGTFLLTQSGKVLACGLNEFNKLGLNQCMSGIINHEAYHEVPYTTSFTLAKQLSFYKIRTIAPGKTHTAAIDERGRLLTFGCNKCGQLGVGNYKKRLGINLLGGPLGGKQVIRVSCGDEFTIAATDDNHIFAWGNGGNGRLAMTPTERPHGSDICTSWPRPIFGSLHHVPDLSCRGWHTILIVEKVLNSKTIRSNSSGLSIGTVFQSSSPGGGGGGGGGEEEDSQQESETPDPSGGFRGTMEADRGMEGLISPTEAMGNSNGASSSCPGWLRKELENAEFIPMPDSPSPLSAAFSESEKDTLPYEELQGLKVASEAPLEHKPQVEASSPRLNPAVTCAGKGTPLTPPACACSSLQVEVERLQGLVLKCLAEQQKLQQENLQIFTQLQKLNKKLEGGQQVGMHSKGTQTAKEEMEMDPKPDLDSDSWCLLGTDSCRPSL
# [11] = molecular target: T4, Serine/threonine-protein kinase Nek9 (Homo sapiens); settings: at 1 µM
# [12] = molecular target: Serine/threonine-protein kinase PLK1 (Homo sapiens) (UniProt P53350); settings: at 0.1 µM
# Chain of Serine/threonine-protein kinase PLK1 (Homo sapiens) (P53350 whole entry): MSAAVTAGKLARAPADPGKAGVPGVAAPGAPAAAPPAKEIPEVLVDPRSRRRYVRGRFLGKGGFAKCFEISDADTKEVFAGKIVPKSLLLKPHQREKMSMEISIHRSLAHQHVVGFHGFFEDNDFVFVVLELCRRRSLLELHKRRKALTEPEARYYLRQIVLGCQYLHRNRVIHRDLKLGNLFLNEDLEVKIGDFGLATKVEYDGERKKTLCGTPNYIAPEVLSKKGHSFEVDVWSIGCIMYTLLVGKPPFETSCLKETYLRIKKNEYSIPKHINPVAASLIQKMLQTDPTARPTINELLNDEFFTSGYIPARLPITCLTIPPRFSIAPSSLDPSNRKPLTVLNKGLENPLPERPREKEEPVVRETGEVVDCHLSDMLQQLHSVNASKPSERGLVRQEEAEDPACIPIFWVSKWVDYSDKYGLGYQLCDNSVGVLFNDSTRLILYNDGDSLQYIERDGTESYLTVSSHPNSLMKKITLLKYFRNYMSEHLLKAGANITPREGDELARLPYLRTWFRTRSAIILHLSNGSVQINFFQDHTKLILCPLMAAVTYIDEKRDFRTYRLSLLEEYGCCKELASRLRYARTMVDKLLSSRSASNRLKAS
# [13] = molecular target: Serine/threonine-protein kinase PLK1 (Homo sapiens) (UniProt P53350); settings: at 1 µM
# [14] = molecular target: T5, Dual specificity protein kinase TTK (Homo sapiens) (UniProt P33981); settings: at 0.1 µM
# T5 sequence (whole entry): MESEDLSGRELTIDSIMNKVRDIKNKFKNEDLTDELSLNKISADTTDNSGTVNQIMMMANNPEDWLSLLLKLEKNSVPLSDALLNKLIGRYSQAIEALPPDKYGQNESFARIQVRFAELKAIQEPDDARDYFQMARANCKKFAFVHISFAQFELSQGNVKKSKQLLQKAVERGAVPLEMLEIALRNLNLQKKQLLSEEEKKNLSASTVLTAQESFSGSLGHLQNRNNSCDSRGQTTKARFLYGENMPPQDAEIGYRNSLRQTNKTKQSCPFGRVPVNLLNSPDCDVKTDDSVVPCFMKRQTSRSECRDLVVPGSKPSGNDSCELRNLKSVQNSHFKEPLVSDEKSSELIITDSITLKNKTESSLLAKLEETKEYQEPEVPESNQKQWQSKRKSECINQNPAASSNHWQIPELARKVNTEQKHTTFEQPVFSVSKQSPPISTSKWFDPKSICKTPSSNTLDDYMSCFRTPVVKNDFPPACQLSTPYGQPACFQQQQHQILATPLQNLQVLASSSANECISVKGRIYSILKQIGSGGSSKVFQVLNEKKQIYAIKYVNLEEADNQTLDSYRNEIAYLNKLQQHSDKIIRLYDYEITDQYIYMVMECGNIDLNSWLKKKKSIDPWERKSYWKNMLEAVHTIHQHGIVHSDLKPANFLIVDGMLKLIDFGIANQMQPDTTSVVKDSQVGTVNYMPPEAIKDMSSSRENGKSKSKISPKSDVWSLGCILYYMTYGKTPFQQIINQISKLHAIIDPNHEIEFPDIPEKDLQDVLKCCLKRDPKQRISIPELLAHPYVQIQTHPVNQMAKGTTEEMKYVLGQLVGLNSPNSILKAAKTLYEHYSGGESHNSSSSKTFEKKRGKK
# [15] = tested on: T6, Receptor-type tyrosine-protein kinase FLT3 (Homo sapiens), P36888 [D835Y]; settings: at 1 µM
# T6 sequence (whole entry): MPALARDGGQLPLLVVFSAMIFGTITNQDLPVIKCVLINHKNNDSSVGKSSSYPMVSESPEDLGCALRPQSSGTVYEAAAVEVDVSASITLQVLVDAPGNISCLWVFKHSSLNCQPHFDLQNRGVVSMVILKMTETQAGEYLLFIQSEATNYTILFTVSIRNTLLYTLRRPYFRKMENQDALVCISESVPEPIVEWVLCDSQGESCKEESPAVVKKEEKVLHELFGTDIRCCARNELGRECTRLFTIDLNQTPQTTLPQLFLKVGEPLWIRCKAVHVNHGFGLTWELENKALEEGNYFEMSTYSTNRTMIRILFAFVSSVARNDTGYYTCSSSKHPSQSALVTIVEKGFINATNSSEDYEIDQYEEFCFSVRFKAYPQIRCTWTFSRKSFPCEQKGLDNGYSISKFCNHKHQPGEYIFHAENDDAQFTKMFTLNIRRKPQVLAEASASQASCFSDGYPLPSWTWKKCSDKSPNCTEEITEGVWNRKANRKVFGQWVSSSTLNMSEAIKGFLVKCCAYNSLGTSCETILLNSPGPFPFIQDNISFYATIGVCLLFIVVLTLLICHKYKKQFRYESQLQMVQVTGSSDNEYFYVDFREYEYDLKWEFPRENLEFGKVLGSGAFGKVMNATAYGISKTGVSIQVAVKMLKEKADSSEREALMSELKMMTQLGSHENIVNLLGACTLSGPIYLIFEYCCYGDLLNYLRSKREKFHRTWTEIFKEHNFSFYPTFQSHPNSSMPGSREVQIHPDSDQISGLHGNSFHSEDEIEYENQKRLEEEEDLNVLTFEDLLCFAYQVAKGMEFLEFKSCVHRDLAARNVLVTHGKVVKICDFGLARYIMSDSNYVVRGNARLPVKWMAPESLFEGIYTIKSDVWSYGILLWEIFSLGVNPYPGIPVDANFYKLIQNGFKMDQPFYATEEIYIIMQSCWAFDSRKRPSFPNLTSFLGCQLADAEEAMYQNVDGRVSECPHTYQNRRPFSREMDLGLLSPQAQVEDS
# [16] = molecular target: Vascular endothelial growth factor receptor 3 (Homo sapiens) (UniProt P35916); settings: at 0.1 µM
# Chain of Vascular endothelial growth factor receptor 3 (Homo sapiens) (P35916 whole entry): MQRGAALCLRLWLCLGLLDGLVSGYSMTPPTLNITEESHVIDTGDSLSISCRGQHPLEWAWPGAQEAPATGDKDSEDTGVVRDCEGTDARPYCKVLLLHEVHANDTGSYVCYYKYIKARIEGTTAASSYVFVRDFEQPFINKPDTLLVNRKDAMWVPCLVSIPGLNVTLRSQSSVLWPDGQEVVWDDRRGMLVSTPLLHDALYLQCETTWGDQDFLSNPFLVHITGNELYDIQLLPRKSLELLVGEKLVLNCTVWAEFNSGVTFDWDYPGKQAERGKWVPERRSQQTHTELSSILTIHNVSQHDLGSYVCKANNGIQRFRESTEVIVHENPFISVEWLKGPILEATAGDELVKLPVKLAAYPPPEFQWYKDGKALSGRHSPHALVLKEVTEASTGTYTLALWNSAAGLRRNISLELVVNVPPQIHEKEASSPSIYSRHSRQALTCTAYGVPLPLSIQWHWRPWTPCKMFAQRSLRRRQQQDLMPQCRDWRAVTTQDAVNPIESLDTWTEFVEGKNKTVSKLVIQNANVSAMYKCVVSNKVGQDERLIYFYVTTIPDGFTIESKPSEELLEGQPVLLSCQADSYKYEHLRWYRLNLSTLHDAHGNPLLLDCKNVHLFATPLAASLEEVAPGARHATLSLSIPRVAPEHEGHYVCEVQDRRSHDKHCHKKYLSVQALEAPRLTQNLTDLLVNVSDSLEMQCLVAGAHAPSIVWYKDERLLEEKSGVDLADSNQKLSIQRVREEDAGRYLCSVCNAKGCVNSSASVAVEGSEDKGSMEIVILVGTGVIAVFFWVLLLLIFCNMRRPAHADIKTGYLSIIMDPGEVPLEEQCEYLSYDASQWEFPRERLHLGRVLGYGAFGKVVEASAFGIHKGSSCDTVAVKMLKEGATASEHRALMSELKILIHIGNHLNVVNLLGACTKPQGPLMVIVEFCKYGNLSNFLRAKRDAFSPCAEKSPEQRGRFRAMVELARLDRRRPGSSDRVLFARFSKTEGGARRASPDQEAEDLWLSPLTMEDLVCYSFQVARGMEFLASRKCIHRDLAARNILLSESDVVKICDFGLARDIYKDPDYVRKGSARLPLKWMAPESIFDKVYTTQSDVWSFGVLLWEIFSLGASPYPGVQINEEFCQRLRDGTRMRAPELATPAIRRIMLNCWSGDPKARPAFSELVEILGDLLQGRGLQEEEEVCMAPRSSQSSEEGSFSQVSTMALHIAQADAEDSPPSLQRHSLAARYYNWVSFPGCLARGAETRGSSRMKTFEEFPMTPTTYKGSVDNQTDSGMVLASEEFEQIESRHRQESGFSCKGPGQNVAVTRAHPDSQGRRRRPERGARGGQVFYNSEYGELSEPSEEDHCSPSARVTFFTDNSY
# [17] = molecular target: Vascular endothelial growth factor receptor 3 (Homo sapiens) (UniProt P35916); settings: at 1 µM
# [18] = molecular target: Macrophage colony-stimulating factor 1 receptor (Homo sapiens) (UniProt P07333); settings: at 0.1 µM
# Chain of Macrophage colony-stimulating factor 1 receptor (Homo sapiens) (P07333 whole entry): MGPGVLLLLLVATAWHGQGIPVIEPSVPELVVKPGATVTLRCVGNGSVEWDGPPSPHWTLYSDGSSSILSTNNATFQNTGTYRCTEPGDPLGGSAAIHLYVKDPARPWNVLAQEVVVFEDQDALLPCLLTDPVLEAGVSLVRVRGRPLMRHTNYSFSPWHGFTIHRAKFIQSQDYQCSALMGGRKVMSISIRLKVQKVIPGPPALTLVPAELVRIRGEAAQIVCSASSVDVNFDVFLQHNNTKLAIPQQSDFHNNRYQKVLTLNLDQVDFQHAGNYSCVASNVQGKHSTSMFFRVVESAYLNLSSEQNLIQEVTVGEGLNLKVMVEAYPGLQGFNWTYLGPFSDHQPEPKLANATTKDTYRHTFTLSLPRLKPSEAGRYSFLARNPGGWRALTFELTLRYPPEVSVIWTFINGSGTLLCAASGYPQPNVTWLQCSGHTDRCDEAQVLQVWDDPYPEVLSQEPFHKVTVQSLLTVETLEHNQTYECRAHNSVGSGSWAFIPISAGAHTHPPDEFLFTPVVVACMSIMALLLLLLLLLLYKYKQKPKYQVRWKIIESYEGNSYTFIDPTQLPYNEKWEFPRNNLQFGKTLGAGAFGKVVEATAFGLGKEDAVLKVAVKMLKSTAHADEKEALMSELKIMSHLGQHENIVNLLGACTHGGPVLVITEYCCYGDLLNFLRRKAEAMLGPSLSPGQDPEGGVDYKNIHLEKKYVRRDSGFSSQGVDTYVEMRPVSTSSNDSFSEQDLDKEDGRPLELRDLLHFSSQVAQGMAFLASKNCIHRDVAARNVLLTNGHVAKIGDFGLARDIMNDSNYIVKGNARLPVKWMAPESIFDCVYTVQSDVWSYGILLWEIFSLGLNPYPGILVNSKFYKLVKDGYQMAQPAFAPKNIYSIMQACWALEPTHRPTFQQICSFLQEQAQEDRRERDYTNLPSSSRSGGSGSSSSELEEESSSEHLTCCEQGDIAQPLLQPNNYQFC
# [19] = molecular target: Macrophage colony-stimulating factor 1 receptor (Homo sapiens) (UniProt P07333); settings: at 1 µM
# [20] = molecular target: Tyrosine-protein kinase Fyn (Homo sapiens) (UniProt P06241); settings: at 0.1 µM
# Chain of Tyrosine-protein kinase Fyn (Homo sapiens) (P06241 2-537 limits assumed): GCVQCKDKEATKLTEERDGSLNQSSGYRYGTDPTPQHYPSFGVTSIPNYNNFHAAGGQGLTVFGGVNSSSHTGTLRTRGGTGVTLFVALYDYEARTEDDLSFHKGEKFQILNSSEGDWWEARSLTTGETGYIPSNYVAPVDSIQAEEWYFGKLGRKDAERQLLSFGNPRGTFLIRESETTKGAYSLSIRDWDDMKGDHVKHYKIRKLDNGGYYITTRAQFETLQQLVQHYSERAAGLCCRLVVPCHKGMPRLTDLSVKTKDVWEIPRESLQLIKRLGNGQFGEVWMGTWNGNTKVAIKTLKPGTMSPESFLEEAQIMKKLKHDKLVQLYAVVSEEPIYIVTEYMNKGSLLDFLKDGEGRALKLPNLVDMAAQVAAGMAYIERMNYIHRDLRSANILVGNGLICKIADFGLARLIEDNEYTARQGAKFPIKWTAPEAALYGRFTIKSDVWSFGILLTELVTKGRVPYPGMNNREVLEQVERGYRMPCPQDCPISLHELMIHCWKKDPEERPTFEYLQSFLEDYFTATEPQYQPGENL
structure (smiles),measurement,setting,value
COc1cccc(-c2c[nH]c3c(N/N=C/c4ccncc4)ncnc23)c1,inhibition,[1],16.8%
same,inhibition,[2],1.94%
same,inhibition,[3],10.6%
same,inhibition,[4],2.57%
same,inhibition,[5],2.88%
same,inhibition,[6],3.57%
same,inhibition,[7],-1.66%
same,inhibition,[8],2.88%
same,inhibition,[9],3.62%
same,inhibition,[10],4.67%
same,inhibition,[11],5.28%
same,inhibition,[12],2.36%
same,inhibition,[13],1.97%
same,inhibition,[14],7.43%
same,inhibition,[15],62.7%
same,inhibition,[16],4.35%
same,inhibition,[17],29.5%
same,inhibition,[18],21.6%
same,inhibition,[19],68.6%
same,inhibition,[20],14.4%
